Hits are enriched below; roughly 2.3% of the tested compounds scored in any of these assays.
ERp5 block = inhibitors of ERp5-driven insulin aggregation, primary screen, biochemical, turbidity, absorbance 650 nm, single point | Protein disulfide-isomerase A6 (Homo sapiens), Q15084 | 90 min | inhibition, % at 9.99 µM | hit rate 0.05% among 350,000 | AID 651711, 2012;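 active means mean replicate inhibition above about 25%, with every replicate also reaching it, limit read from the data, passing the limit was not always enough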
Target sequence (Q15084 whole entry, looked up): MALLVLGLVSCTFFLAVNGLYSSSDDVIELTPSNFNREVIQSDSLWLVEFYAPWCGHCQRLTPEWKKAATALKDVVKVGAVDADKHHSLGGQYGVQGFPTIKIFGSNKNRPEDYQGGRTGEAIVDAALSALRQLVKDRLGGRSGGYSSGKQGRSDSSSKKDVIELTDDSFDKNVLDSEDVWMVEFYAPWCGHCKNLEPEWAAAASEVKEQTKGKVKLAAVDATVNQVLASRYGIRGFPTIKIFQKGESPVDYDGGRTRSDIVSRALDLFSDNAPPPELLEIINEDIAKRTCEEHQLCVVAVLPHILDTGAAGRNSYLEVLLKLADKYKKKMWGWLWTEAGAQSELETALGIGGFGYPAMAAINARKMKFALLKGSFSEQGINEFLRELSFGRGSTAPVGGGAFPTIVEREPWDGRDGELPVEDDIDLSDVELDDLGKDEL
DENV2 CPE rescue = inhibitors of DENV2 cytopathic effect, primary screen, cell-based, plate reader, single concentration; DENV2-infected cells, cytopathic effect rescue; CPE inhibition, % at 9.99 µM; hit rate 1.7% among 350,000; AID 651640, 2012; in the data active means CPE inhibition above about 20%, passing the limit was not always enough; tested in BHK-21 cells
Rtt109 Vps75 = inhibitors of C. albicans Rtt109/Vps75 HAT, primary screen, biochemical, ThioGlo CoA-SH fluorescence, plate reader. Histone acetyltransferase RTT109 (Candida albicans (strain SC5314 / ATCC MYA-2876)), …. purified Rtt109/Vps75, 4 h. inhibition, % at 34.9 µM. hit rate 0.16% among 330,000. AID 540336, 2011;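 active means inhibition of at least 50% in every replicate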
PDI turbidity = inhibitors of human PDI, primary screen, biochemical, turbidity, single point, plate reader. PDI insulin aggregation turbidity, A650, 90 min. inhibition, % at 10 µM. hit rate 0.052% among 350,000. AID 588391, 2011;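 active means mean inhibition across replicates of 30% or more, whatever share of single replicates reach that level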
SIRT5 block = SIRT5 desuccinylase inhibitors, primary screen, biochemical, fluorescence imaging, single point, set 5; Purified SirT5, succinyl-peptide AMC, trypsin-coupled fluorescence; inhibition, % at 15 µM; hit rate 1.1% among 330,000; AID 652115, 2013; in the data active means inhibition above about 15%
Each line names hits and unclear results; the compound was inactive in the other large screens.

CCCN(CC1CCCO1)C(=O)c1cc(COc2cccc(OC)c2)on1 (stereo not given)	none
NC(=O)CC(NC(=O)Cc1cccc2ccccc12)c1ccc(NCCc2ccccc2F)c([N+](=O)[O-])c1 (stereo not given)	DENV2 CPE rescue 21 (no result: SIRT5 block)
Cc1ccc(S(=O)(=O)Nc2ccc3c(c2)C(=O)N([C@@H](C)CO)C[C@H](C)[C@@H](CN(C)Cc2ccc(C(F)(F)F)cc2)OCCCC[C@H](C)O3)cc1	SIRT5 block 23 (no result: Rtt109 Vps75, PDI turbidity)
COc1ccc(C(C(=O)NCc2ccccc2)n2c(-c3ccccn3)nc3ccccc32)cc1 (stereo not given)	none (no result: Rtt109 Vps75, PDI turbidity, SIRT5 block)
C[C@@H]1CN([C@H](C)CO)C(=O)c2cc(NS(=O)(=O)c3ccc(Cl)cc3)ccc2O[C@@H]1CN(C)S(=O)(=O)c1ccc(F)cc1	none (no result: Rtt109 Vps75, PDI turbidity)
C/C=C/c1ccc([C@@H]2[C@@H](CO)N[C@@H]2CN(CC(C)C)C(=O)c2ccccn2)cc1	SIRT5 block 18 (no result: Rtt109 Vps75, PDI turbidity)
O=C(O)c1cc(N/N=C/c2ccc(N3CCOCC3)s2)ccc1Cl	SIRT5 block 36
C[C@H]1CN([C@@H](C)CO)C(=O)c2cc(NC(=O)C3CC3)ccc2O[C@H]1CN(C)S(=O)(=O)c1cn(C)cn1	SIRT5 block 29.1 (no result: Rtt109 Vps75, PDI turbidity)
CC(=O)N(C)C[C@H]1Oc2cc(-c3cccnc3)ccc2S(=O)(=O)N([C@H](C)CO)C[C@H]1C	none (no result: Rtt109 Vps75, PDI turbidity)
C[C@H](CO)N1C[C@H](C)[C@@H](CN(C)Cc2ccc(C(F)(F)F)cc2)OCCCC[C@H](C)Oc2ccc(NS(=O)(=O)c3cccs3)cc2C1=O	SIRT5 block 21 (no result: Rtt109 Vps75, PDI turbidity)
C[C@H]1CN([C@@H](C)CO)C(=O)Cc2cc(NC(=O)Nc3ccccc3)ccc2O[C@H]1CN(C)S(=O)(=O)c1cccs1	DENV2 CPE rescue 33 (no result: Rtt109 Vps75, PDI turbidity)
Cc1noc(C)c1NC(=O)N(C)C[C@@H]1Oc2ccc(NC(=O)CCCCCC(=O)Nc3ccccc3N)cc2CC(=O)N([C@H](C)CO)C[C@@H]1C	none (no result: Rtt109 Vps75, PDI turbidity)
CCOc1ccc(NS(=O)(=O)c2cc(C(=O)N3CCC3)ccc2Cl)cc1	DENV2 CPE rescue 47
Cc1cc(OCc2cc(C(=O)NC(C)c3cnn(C)c3)no2)cc(C)c1Cl (stereo not given)	none (no result: Rtt109 Vps75, SIRT5 block)
CC=Cc1ccc2n(c1=O)C[C@H]1[C@H](CO)[C@@H](C(=O)NCC3CC3)[C@@H]2N1CCC (mixture of isomers)	none (no result: Rtt109 Vps75, PDI turbidity)
CN(C)C(=O)c1ccc(-c2ccccc2[C@@H]2[C@@H](CO)N(C(=O)C3CCCCC3)[C@H]2C#N)cc1	DENV2 CPE rescue 28.6 (no result: Rtt109 Vps75, PDI turbidity)
CC(=O)NC[C@H]1[C@H](c2ccc(-c3ccccc3F)cc2)[C@@H](CO)N1C(=O)C1CC1	DENV2 CPE rescue 81 (no result: Rtt109 Vps75, PDI turbidity)
COc1ccccc1C#Cc1ccc2c(c1)[C@@H]1[C@@H](CCN1C(=O)Cc1ccccc1)[C@@H](CO)N2	none (no result: Rtt109 Vps75, PDI turbidity)
Cc1noc(C)c1NC(=O)NCC[C@H]1CC[C@H](NC(=O)Nc2cccc(Cl)c2)[C@@H](CO)O1	none (no result: Rtt109 Vps75, PDI turbidity)
CCCC(=O)N1CCN(c2nc3c(OC)ccc(Cl)c3s2)CC1	none
CCC(=O)N(C)C[C@@H]1Oc2ncc(-c3ccc(C)cc3)cc2C(=O)N([C@@H](C)CO)C[C@H]1C	DENV2 CPE rescue 22 (no result: Rtt109 Vps75, PDI turbidity)
C[C@@H]1CN([C@@H](C)CO)C(=O)c2cc(NC(=O)c3ccncc3)ccc2O[C@@H](C)CCCCO[C@@H]1CN(C)S(=O)(=O)c1cccs1	none (no result: Rtt109 Vps75, PDI turbidity)
CCOc1ccc2nc(SCC(=O)NCc3ccc(OC)cc3)[nH]c2c1	SIRT5 block 27
CC1CCN(c2ccccc2NC(=O)c2cc([N+](=O)[O-])ccc2N2CCOCC2)CC1	Rtt109 Vps75 54
COCC(=O)Nc1ccc2c(c1)OC[C@H](C)N(C(=O)CC1CC1)C[C@H](C)[C@H](OC)CN(C)C2=O	DENV2 CPE rescue 31 (no result: Rtt109 Vps75, PDI turbidity)
CCCNC(=O)N1[C@@H]2c3ccc(-c4ccccc4OC)c(=O)n3C[C@H]1[C@H](CO)[C@H]2C(=O)NCC	none (no result: Rtt109 Vps75, PDI turbidity)
COCC#Cc1ccc([C@@H]2[C@H]3CN(S(=O)(=O)c4ccccc4F)CCCCN3[C@H]2CO)cc1	DENV2 CPE rescue 33 (no result: Rtt109 Vps75, PDI turbidity)
O=C(C[C@H]1C=C[C@H](NC(=O)c2ccc(F)cc2)[C@@H](CO)O1)NCCc1ccccc1	DENV2 CPE rescue inconclusive (no result: Rtt109 Vps75, PDI turbidity)
C[C@@H]1CN([C@H](C)CO)S(=O)(=O)c2ccc(C3=CCCC3)cc2O[C@H]1CN(C)C(=O)Cc1ccncc1	none (no result: Rtt109 Vps75, PDI turbidity)
Cc1ccc(NS(=O)(=O)c2ccc(NC(=O)C3CC3)cc2)cc1C	none
CCCC(=O)Nc1ccc2c(c1)OC[C@@H](C)N(C(=O)CN1CCOCC1)C[C@@H](C)[C@H](OC)CN(C)C2=O	DENV2 CPE rescue 21 (no result: Rtt109 Vps75, PDI turbidity)
